Experimental data published in paper PMC5540273 (PLoS ONE, 2017).

Tested on: WEE1
Details: concentration: 1 μM, replicates: in singlicate; n = 1
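Further: KINOMEscan kinase panel screen.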

SMILES	%Inh [%]
Cn1cnc2c(N)ncnc21 [SKF-97623]	0
Cl.Cl.Cl.N#Cc1ccc(CCNc2nccc(-c3cccc(CN4CCNCC4)c3)n2)cc1 [GSK2137462]	90.8
O=C1NC(=O)C(c2ccc(Cl)cc2)=C1Nc1ccc(O)cc1 [SB-340867]	0
CC[C@@H]1CO[C@H](C(=O)Nc2ccccc2)CN1c1cc(-c2ccc3c(N)n[nH]c3c2)nc(NC)n1 [GSK2376236]	2
Cc1c(Cn2c3ccccc3n3c(=O)cc(N4CCOCC4)nc23)cccc1C(F)(F)F [GSK2306394]	0
CSc1ccc(-c2nc3n(c2-c2ccncc2)CCC3)cc1 [SKF-105561]	0
Cc1ccc(-c2nc(Nc3ccncc3)c3ccccc3n2)s1 [GSK189015]	8
Cc1ccc(NC(=O)Nc2ccc(Cl)cc2)cc1-c1ccc(C(=O)Nc2ccncc2)cc1 [GSK1398472]	16
CC(C)c1ccc(O)cc1Nc1ccnc2ccc(C(F)(F)F)cc12 [GW482059]	0
CC(C)c1cc(-c2ccc3c(N)n[nH]c3c2)nc(N)n1 [GSK2250882]	11
Fc1ccc(-c2nc3n(c2-c2ccncc2)CCS3)cc1 [GI98581]	3
Cc1cccc2c(-c3ccncn3)c(-c3ccc(F)cc3)nn12 [GW515532]	0
COc1cccc(NC(=O)Nc2ccc(C)c(-c3ccc(C(=O)Nc4ccncc4)cc3)c2)c1 [GSK1398474]	11
CNC(=O)c1ccc(C)c(-n2c(C)cc(OCc3ccc(F)cc3F)c(Br)c2=O)c1	0
